{
  "source": "the OligoGym collection",
  "data": [
    {"target": "COX4I2", "assay": "pooled miR-30 sensor sort-seq; sequence = guide strand", "conditions": "shRNA", "values": [
      {"sequence": "TCAGCGTTGAGTTCTGTGCAGA", "sensor-assay potency score (higher = more potent)": -0.281},
      {"sequence": "TGAAGAAGAAGACACAACCCAT", "sensor-assay potency score (higher = more potent)": -0.804},
      {"sequence": "TTCCTCAGCACCAAGCTCCAGG", "sensor-assay potency score (higher = more potent)": -0.515},
      {"sequence": "TTCTTCTCATAGTCCCAGCGGG", "sensor-assay potency score (higher = more potent)": -0.678},
      {"sequence": "AAAGGTCTCATTGAACTGGAGC", "sensor-assay potency score (higher = more potent)": -0.86},
      {"sequence": "TTGAGTTCTGTGCAGAAGGGCT", "sensor-assay potency score (higher = more potent)": -0.914},
      {"sequence": "TCCACCTTTCCTCAGCACCAAG", "sensor-assay potency score (higher = more potent)": -2.06},
      {"sequence": "TTCATCTCCGCAAAGGTCTCAT", "sensor-assay potency score (higher = more potent)": -0.117},
      {"sequence": "TCGTCCGTCAAGGTGATCGGCT", "sensor-assay potency score (higher = more potent)": -1.37},
      {"sequence": "TCTCATTGAACTGGAGCCGGTA", "sensor-assay potency score (higher = more potent)": -1.09},
      {"sequence": "TAGGGGGACATCTTCCCCCCAC", "sensor-assay potency score (higher = more potent)": -1.04},
      {"sequence": "TTCATGTCCAGCATGCGCTGCA", "sensor-assay potency score (higher = more potent)": 0.312}
    ]},
    {"target": "COX6B2", "assay": "pooled miR-30 sensor sort-seq; sequence = guide strand", "conditions": "shRNA", "values": [
      {"sequence": "TACACGCGGAAATAGTACTCGC", "sensor-assay potency score (higher = more potent)": -0.697},
      {"sequence": "TAGTACTCGCAGGGCTGCGTGC", "sensor-assay potency score (higher = more potent)": -1.22},
      {"sequence": "TGGTAGTCCAGGAAGTTCTGGT", "sensor-assay potency score (higher = more potent)": -0.611},
      {"sequence": "TCGTTCCAGCTCTCCACCCAGC", "sensor-assay potency score (higher = more potent)": -1.49},
      {"sequence": "TAGTCCAGGAAGTTCTGGTAGC", "sensor-assay potency score (higher = more potent)": -0.67},
      {"sequence": "TTCTTGATCTGCTCGTTCCAGC", "sensor-assay potency score (higher = more potent)": -0.0146},
      {"sequence": "TTCCAGCTCTCCACCCAGCTGA", "sensor-assay potency score (higher = more potent)": -0.84},
      {"sequence": "TGATCTGCTCGTTCCAGCTCTC", "sensor-assay potency score (higher = more potent)": -0.561},
      {"sequence": "TTGATCTGCTCGTTCCAGCTCT", "sensor-assay potency score (higher = more potent)": -0.259},
      {"sequence": "TACGGATCTGGTTCTGGCTGGG", "sensor-assay potency score (higher = more potent)": -0.241},
      {"sequence": "TCCCGTTCTTGATCTGCTCGTT", "sensor-assay potency score (higher = more potent)": -0.329},
      {"sequence": "TTACGGATCTGGTTCTGGCTGG", "sensor-assay potency score (higher = more potent)": 0.238}
    ]}
  ]
}
